The target in test [1] is Alpha-galactosidase A (Homo sapiens) (UniProt P06280). Description: Counterscreen for Glucocerebrosidase Inhibitors: qHTS Assay for Human alpha-Galactosidase at pH 4.5 (AID 992). Further: 0% is about no effect. An outline of the steps:
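Enzyme at 2 nM final was combined with compound (0.7 nM to 77 uM) and 80 uM 4-methylumbelliferyl alpha-D-galactopyranoside in 50 mM citric acid, 0.005% Tween-20, pH 4.5. After 20 min at room temperature, fluorescence was read (Ex 365/Em 440 nm); AC50 came from Hill fits.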
(A counterscreen serves to expose hits that act by an unwanted route or on another target.)

Test [2] addresses alpha-glucosidase (Oryza sativa, rice) (UniProt Q653V4). In words: Counterscreen for Glucocerebrosidase Inhibitors: qHTS Assay for Rice alpha-Glucosidase at pH 5.0 (AID 997).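 Further: 0% = full activity with enzyme and -100% = basal without enzyme.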 An outline of the steps:
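Rice alpha-glucosidase (4 nM final) with 400 uM 4-methylumbelliferyl-alpha-D-glucopyranoside in citrate buffer pH 5.0, 20 min at room temperature, stopped at pH 10; fluorescence 365/440 nm, compounds 0.7 nM–77 uM, AC50 from Hill fits.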

A short description of test [3]: Cell Viability - LYMP1-002 - Assay at 24 hr (AID 993). Further: potency means the concentration at half of the fitted maximal effect. An outline of the steps:
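Human lymphoblastoid LYMP1-002 cells (2500/well) treated 24 h at 37 °C; viability as intracellular ATP by CellTiter-Glo luminescence. Tetraoctylammonium bromide as positive control; AC50 from Hill-equation fits of qHTS concentration-response.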

Test [4] can be described thus: Cell Viability - LYMP1-002 - Assay at 40 hr (AID 994). Further: nearly all actives have a fitted effect of over 60% in size. Further: potency means the concentration at half of the fitted maximal effect. An outline of the steps: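 LYMP1-002 human lymphoblastoid cells (2500/well, complete medium) were treated with compounds for 40 hr at 37 C. Intracellular ATP was measured by CellTiter-Glo luminescence, and AC50 values came from Hill-equation fits of concentration-response data; tetraoctylammonium bromide was the positive control.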

Test [5] deals with DNA repair nuclease/redox regulator APEX1 (Homo sapiens) (UniProt P27695). Description: qHTS Validation Assay for Inhibitors of the Human Apurinic/apyrimidinic Endonuclease 1 (APE1) (AID 1705;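 further: TAMRA fluorescence gain over two minutes as APE1 cuts a quenched THF abasic duplex; on the % scale 0 is the no-effect control and ±100 the full control effect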). A digest of the protocol:
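Substrate: 50 nM final fluorophore/quencher THF-abasic duplex. Enzyme preincubated with compounds 15 min, RT. Progress derived from fluorescence difference, third minus first kinetic read.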
Background: Quantitative high-throughput screening tests each substance at several concentrations.

Test [6] addresses Endonuclease 4 (Escherichia coli (strain K12)) (UniProt P0A6C1). In words: Counterscreen for APE1 Inhibitors: qHTS Validation Assay for Inhibitors of Endonuclease IV (AID 1708). Further: on the % scale 0 is the no-effect control and ±100 the full control effect. A digest of the protocol: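 qHTS concentration-response format; LOPAC1280 tested under APE1-screen conditions. 2 nM enzyme, 15 min compound preincubation at RT, then 50 nM TAMRA/BHQ-2 abasic substrate; kinetic fluorescence read, three reads at 60 s intervals.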

Test [7] can be described thus: qHTS for differential inhibitors of proliferation of Plasmodium falciparum line GB4 (AID 1816).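 Further: parasite growth measured after 72 h incubation.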 Further: potency means the concentration at half of the fitted maximal effect.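 On activity change, negative = inhibition: 0% = vehicle DMSO and -100% = reference inhibitor.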 As to conditions: Potency: Plasmodium falciparum GB4 proliferation inhibition.
Test [8] can be described thus: qHTS for differential inhibitors of proliferation of Plasmodium falciparum line 3D7 (AID 1876). Further: potency means the concentration at half of the fitted maximal effect.
The nature of test [9]: qHTS for differential inhibitors of proliferation of Plasmodium falciparum line W2 (AID 1883).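 Further: parasites grown with compound for 72 h before lysis and staining.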 Further: potency means the concentration at half of the fitted maximal effect.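 On activity change, negative = inhibition: 0% = vehicle wells and -100% = control inhibitor wells.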 As to conditions: Potency: Plasmodium falciparum W2 proliferation inhibition.
Test [10] in a line: qHTS Assay for Identification of Small Molecule Inducers of Hypoxia Response (AID 2120; active means well fitted curve in the direction sought with a large enough effect in the signal ratio, with a control signal flat, not every such curve was filed as active; the % refers to the signal ratio; further: 0% is about no effect). An outline of the steps: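 HRE-bla ME-180 cells in Opti-MEM with 0.5% dialyzed FBS, pre-plated 4-5 h, then compound titration for 17 h at 37 degrees Celsius. CCF4 loaded 2.5 h at room temperature; 460/530 nm ratio gave %Activity and AC50 for induction.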
Test [11] concerns the target ATP-dependent DNA helicase Q1 (Homo sapiens) (UniProt P46063). Description: qHTS Validation Assay for Inhibitors of RecQ-Like Dna Helicase 1 (RECQ1) (AID 2353).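 Further: plate controls were DMSO vehicle for no effect and enzyme-free control for full effect.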 A digest of the protocol:
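50 nM RECQ1T1 preincubated 15 min with compound in Tris pH 8.0 buffer with MgCl2, DTT, Tween-20 and 2.5 ug/ml poly(dI-dC); started with 200 nM TAMRA/BHQ-2 forked duplex and 2 mM ATP. Unwinding read as fluorescence (525/598 nm), two reads 2 h apart.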

Test [12] can be described thus: qHTS for differential inhibitors of proliferation of Plasmodium falciparum line 7G8 (AID 1815).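 Further: parasite growth measured after three days of incubation.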 Further: potency means the concentration at half of the fitted maximal effect.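 On activity change, negative = inhibition: plate controls were vehicle wells for no effect and reference inhibitor wells for full effect.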
Test [13] is described as follows: qHTS for differential inhibitors of proliferation of Plasmodium falciparum line D10 (AID 1877).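 Further: parasites grown with compound for 72 h before DNA staining.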 Further: potency means the concentration at half of the fitted maximal effect.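 On activity change, negative = inhibition: plate controls were vehicle wells for no effect and reference inhibitor wells for full effect.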
Test [14] in a line: qHTS for differential inhibitors of proliferation of Plasmodium falciparum line Dd2 (AID 1882). Further: nearly all actives have a fitted effect of over 65% in size. Further: potency means the concentration at half of the fitted maximal effect.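 On activity change, negative = inhibition: plate controls were DMSO vehicle for no effect and 0.29 µM artemisinin for full effect.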 As to conditions: Potency: Plasmodium falciparum Dd2 proliferation inhibition. An outline of the steps: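 Dd2-infected erythrocytes (0.3% parasitemia, 2.5% hematocrit final) incubated with compound 72 h at 37 C, 5% CO2; lysed with saponin/Triton buffer containing SYBR Green I, incubated overnight in the dark, then read by fluorescence (485/535 nm). Normalized to 0.29 uM artemisinin and DMSO.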

Test [15] is described as follows: qHTS for differential inhibitors of proliferation of Plasmodium falciparum line HB3 (AID 1886).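 Further: parasites grown with compound for 72 h before SYBR Green readout.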 Further: potency means the concentration at half of the fitted maximal effect.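 On activity change, negative = inhibition: plate controls were vehicle for no effect and reference inhibitor for full effect.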 As to conditions: Potency: Plasmodium falciparum HB3 proliferation inhibition.
In test [16] the target is Ferritin light chain (Equus caballus) (UniProt P02791). Description: qHTS Validation Assay for Identification of Novel General Anesthetics (AID 2323). Further: on the % scale 0 is the no-effect control and ±100 the full control effect. An outline of the steps: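 Normalized fluorescence response, scaled between free 1-AMA and 1-AMA/apoferritin complex, fitted to a four-parameter Hill equation for concentration-effect values. Binding mix: 10 uM horse-spleen apoferritin, 50% saturated 1-AMA in PBS; read 380/535 nm after 10 min.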

In test [17] the target is RecQ-like DNA helicase BLM (Homo sapiens) (UniProt P54132). In words: qHTS Validation Assay for Inhibitors of Bloom's syndrome helicase (BLM) (AID 2364). Further: potency means the concentration at half of the fitted maximal effect.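 On activity change, negative = inhibition: plate controls were DMSO vehicle for no effect and enzyme-free control for full effect.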 A digest of the protocol:
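Forked 20-bp duplex substrate (200 nM, TAMRA/BHQ-2) plus 2 mM ATP added after 15 min compound preincubation with 50 nM enzyme, pH 8.0, poly(dI-dC) 2.5 ug/ml. Strand separation followed by fluorescence (525/598 nm) over 2 h, normalized to enzyme-free and DMSO controls.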

Test [18] in a line: qHTS Assay for Lipid Storage Modulators (AID 1519; calls by dose curve; on activity change, negative = inhibition: on the % scale 0 is the no-effect control and ±100 the full control effect). As to conditions: Drosophila S3 cells, BODIPY lipid droplet/cell ratio, laser cytometry, cells loaded with oleic acid. A digest of the protocol: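 Cells seeded at 5,000 per well were treated with compounds over a concentration series and loaded with oleic acid (400 uM, as added). Lipid droplet fluorescence (488 nm excitation, 500-530 nm channel) was read by laser-scanning cytometry and normalized to 20 uM Triacsin C.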

Setting [19] is: measured here: cell count channel max response.
Setting [20] is: measured here: lipid channel max response.

Each structure is given as a SMILES string. “And” between values parts separate entries of the source, which are not always exact repeats. Equal entries are not always repeated. Inconclusive results are not listed. The source made the active and inactive calls. Unless noted, the call rests on the fitted dose curve; in most records, active means well fitted curve in the direction sought with a large enough effect; inconclusive means small, poorly fitted or top-dose-only effect, or another doubt; inactive means no such curve, though single readings can be large; an effect the other way counts as inactive or inconclusive.

Ferritin light chain (Equus caballus), sequence (P02791 2-175 limits assumed): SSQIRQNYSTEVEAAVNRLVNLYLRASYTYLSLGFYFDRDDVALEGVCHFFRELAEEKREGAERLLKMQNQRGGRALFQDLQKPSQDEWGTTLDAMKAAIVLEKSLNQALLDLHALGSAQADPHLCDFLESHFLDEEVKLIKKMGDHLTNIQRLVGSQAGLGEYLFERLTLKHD
DNA repair nuclease/redox regulator APEX1 (Homo sapiens), sequence (P27695 whole entry, looked up): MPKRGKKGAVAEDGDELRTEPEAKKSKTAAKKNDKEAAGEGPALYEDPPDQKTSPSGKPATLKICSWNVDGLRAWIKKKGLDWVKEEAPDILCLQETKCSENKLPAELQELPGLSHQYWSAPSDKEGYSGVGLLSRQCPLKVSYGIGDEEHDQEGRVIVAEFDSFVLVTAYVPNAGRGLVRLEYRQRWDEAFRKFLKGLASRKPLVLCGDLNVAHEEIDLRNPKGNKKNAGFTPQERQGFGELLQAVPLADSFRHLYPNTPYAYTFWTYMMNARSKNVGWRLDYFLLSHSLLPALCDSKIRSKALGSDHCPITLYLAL
Alpha-galactosidase A (Homo sapiens), sequence (P06280 whole entry, looked up): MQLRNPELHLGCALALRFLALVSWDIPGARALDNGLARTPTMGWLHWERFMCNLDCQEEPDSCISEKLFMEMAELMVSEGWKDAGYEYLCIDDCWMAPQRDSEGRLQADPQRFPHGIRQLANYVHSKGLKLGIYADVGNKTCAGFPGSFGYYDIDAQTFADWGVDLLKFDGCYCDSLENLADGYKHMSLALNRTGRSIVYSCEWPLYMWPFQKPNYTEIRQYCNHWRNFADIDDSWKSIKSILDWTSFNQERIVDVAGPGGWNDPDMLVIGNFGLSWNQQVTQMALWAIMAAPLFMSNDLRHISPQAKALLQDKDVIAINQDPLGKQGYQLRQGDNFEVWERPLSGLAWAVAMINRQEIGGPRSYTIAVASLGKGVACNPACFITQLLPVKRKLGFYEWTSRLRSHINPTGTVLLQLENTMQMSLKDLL
ATP-dependent DNA helicase Q1 (Homo sapiens), sequence (P46063 whole entry, looked up): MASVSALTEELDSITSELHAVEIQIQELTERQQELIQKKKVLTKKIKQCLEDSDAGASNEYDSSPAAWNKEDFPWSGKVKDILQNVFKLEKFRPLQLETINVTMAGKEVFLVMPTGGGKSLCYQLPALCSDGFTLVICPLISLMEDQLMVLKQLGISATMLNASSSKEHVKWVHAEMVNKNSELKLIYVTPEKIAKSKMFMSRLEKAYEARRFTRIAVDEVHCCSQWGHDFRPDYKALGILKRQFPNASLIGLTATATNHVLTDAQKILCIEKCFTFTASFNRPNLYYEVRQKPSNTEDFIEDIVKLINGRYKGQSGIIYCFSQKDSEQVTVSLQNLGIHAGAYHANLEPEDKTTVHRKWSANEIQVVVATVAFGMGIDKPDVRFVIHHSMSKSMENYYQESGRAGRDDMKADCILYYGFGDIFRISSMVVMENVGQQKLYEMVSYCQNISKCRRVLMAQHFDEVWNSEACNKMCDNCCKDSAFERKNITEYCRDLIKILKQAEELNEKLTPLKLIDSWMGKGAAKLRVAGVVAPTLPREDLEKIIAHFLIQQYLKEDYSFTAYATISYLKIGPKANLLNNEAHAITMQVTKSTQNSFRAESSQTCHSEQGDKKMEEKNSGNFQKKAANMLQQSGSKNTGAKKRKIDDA
RecQ-like DNA helicase BLM (Homo sapiens), sequence (P54132 whole entry, looked up): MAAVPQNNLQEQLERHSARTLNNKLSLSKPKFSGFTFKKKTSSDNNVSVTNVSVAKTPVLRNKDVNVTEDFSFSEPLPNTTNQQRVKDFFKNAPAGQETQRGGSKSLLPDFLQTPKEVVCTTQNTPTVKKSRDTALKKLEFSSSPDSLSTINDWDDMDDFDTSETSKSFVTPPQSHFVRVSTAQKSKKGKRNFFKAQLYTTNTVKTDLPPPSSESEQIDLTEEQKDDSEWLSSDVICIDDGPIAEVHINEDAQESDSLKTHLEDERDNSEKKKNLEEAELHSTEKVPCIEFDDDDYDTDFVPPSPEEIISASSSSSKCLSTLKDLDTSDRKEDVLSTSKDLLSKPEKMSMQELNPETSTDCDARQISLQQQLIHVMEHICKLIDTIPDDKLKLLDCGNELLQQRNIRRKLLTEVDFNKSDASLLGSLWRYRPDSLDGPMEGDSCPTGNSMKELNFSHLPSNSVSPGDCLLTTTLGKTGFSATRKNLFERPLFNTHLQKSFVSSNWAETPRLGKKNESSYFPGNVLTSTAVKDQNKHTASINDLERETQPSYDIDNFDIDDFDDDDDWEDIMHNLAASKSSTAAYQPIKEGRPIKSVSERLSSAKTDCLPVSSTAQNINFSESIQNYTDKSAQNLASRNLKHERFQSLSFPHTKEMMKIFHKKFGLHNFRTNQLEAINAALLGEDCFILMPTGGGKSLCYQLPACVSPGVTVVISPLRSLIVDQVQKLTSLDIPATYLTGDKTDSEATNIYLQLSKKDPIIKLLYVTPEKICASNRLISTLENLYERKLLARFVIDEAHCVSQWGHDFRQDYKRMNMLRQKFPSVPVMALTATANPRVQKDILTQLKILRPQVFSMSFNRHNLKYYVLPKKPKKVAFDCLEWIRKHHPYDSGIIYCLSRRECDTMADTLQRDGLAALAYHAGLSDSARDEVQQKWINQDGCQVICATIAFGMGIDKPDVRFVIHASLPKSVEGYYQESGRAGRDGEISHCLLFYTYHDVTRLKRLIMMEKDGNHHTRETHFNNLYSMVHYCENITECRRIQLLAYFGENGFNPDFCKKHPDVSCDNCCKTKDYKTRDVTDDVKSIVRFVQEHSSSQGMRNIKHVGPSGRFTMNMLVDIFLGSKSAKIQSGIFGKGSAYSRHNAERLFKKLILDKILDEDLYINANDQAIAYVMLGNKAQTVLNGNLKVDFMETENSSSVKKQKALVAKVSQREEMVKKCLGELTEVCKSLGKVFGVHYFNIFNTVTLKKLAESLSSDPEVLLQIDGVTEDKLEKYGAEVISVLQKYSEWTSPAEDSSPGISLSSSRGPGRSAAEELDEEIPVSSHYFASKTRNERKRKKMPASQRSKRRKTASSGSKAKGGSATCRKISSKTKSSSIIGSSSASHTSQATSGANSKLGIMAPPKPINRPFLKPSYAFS

With `C[N+](C)(C)CC(=O)O`, the result in [1] and in test [2] was inactive.

For the molecule `CCCCC1C(=O)N(c2ccccc2)N(c2ccccc2)C1=O`, the result in [1], in test [2], in [5], in test [6], in [10] and in test [11] was inactive. In addition, the Potency result in test [3] and in [4] was “inactive” each time. Moreover, the Potency is 14.1 µM (active) in [7], 11.2 µM (active) in test [8] and 11.2 µM (active) in test [9].

Take `O=C(O)Cc1cccc2ccccc12`: the Potency result in [3] and in test [4] was “inactive” throughout. For the same molecule, the outcome in test [10] was inactive.

With `CCN(CC)CCNC(=O)c1ccc(N)cc1`, the result in test [1], in [2], in test [5], in test [6], in [16] and in test [11] was inactive. Also, the Potency result in test [12], in [7], in [8], in test [13], in test [14] and in test [9] was “inactive” throughout. Also, in test [15], the Potency result was “inactive”.

As to `CC(=O)N[C@@H](CS)C(=O)O`, the molecule was called inactive in test [1], in [2], in [5], in test [6] and in [16]. The Potency entry in test [12], in test [7], in test [8], in test [13], in test [14] and in [9] was “inactive” each time. The Potency entry in [15] was “inactive”.

With `CC1=C(/C=C/C(C)=C/C=C/C(C)=C/C(=O)Nc2ccc(O)cc2)C(C)(C)CCC1`, the molecule was called inactive in test [1], in test [2], in test [5], in test [6] and in test [11]. In addition, the Potency in [3] is 50.1 µM (active); in [4], 50.1 µM (active); in [12], 3.55 µM (active); in test [7] it was 6.31 µM (active); in [8], 11.2 µM (active); in test [13] it was 12.6 µM (active). Further, the Potency in [14] was 11.2 µM (active); in [9] it was 3.98 µM (active); in test [15], 12.6 µM (active).

Turning to `CC1(C)CCC2=C(O1)c1ccccc1C(=O)C2=O`, the molecule was called inactive in [1], in test [2], in test [5], in test [6] and in test [11]. Also, the Potency in test [12] was 3.55 µM (active); in test [7], 3.98 µM (active); in test [8] it was 10 µM (active); in test [13], 11.2 µM (active); in test [14], 12.6 µM (active); in [9] it was 7.08 µM (active). Besides, the figures for the Potency in test [15] and in [17] were 12.6 µM (active) and 25.1 µM (active), respectively.

Turning to `CC(=O)O[C@]1(C(C)=O)CC[C@H]2[C@@H]3C=C(Cl)C4=CC(=O)[C@@H]5C[C@@H]5[C@]4(C)[C@H]3CC[C@@]21C`, the Potency entry in [3] and in test [4] was “inactive” throughout.

Turning to `COCCCCC(=NOCCN)c1ccc(C(F)(F)F)cc1`, the outcome in test [1] and in [2] was inactive. Moreover, the activity change, negative = inhibition in [18] (at 25.7 µM (top of the series)) is 0.501% (inactive). Also, the figures for the max response in test [18] (setting [19]) and in test [18] (setting [20]) were 5.99% and 5.1%, respectively.

As for `O=C1NC(=O)C(c2ccccc2)(c2ccccc2)N1`, the molecule was classed as inactive in test [1], in [2], in test [5], in test [16] and in test [11]. Besides, the Potency result in test [3], in test [4], in test [12], in test [7], in test [8] and in [13] was “inactive” throughout. For the same molecule, the Potency result in test [14], in test [9] and in test [15] was “inactive” throughout. The activity change, negative = inhibition in [18] (at 57.5 µM (top of the series)) was 7.13% (inactive) and 0.319% (inactive). The max response was 12.1% and -15.7% in test [18] (setting [19]); 24.5% and -14.7% in [18] (setting [20]).

Consider `CCn1cc(C(=O)O)c(=O)c2ccc(C)nc21`, for which the Potency result in [3] and in [4] was “inactive” each time.

Turning to `CN(C)CCC(c1ccccc1)c1ccccn1` (stereo not drawn), the Potency result in [3], in [4], in test [8], in test [13], in test [15] and in [17] was “inactive” throughout. Besides, the activity change, negative = inhibition in test [18] (at 57.5 µM (top of the series)) was 5.69% (inactive). Moreover, the max response was 23.2% in test [18] (setting [19]) and 33.1% in test [18] (setting [20]). In addition, the result in test [5], in [6], in test [16] and in test [11] was inactive. Moreover, the Potency was 5.62 µM (active) in test [7] and 3.55 µM (active) in [9].

As for `COc1ccc(Cc2nccc3cc(OC)c(OC)cc23)cc1OC`, the call in test [1] and in [2] was inactive.

Turning to `CC(C)(C)c1ccc(C(O)CCCN2CCC(C(O)(c3ccccc3)c3ccccc3)CC2)cc1` (stereo not drawn), the molecule was classed as inactive in test [1], in test [2], in test [5] and in test [11]. The activity change, negative = inhibition in test [18] (at 57.5 µM (top of the series)) is -1.34% (inactive). The max response was -10.3% in test [18] (setting [19]) and -13.9% in test [18] (setting [20]).

Source of the values: PubChem BioAssay (NCATS).
